This note sets out measurements from PubChem BioAssay (Tox21).

SMILES strings stand for the structures. Values without a mark were called inactive. Inconclusive results are not listed. Activity calls are given as the source filed them. Unless noted, calls follow the shape of the full dose curve.

A short description of assay [1]: Nuclear factor erythroid 2-related factor 2/antioxidant responsive element (Nrf2/ARE) small molecule agonists: qHTS cell viability counter screen in human keratinocytes (AID 1919968; active = well fitted curve in the direction sought with a large enough effect in the repeat runs; an effect the other way counts as inactive or inconclusive; also: nearly all actives have a fitted effect of over 55% in size). In a few lines:
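Cells of the KeratinoSens line were plated at 1,500 per well and left for 5 h before compound transfer from DMSO stocks. After a 23 h incubation (37 C, 5% CO2), CellTiter-Fluor was added. Signal was taken as fluorescence intensity 1 h later.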
On the technique in general: Quantitative high-throughput screening tests each substance at several concentrations.

For assay [2], the target named is Gonadotropin-releasing hormone receptor (Homo sapiens) (UniProt P30968). Nature of the assay: Human gonadotropin-releasing hormone receptor (GnRHR) small molecule agonists, calcium flux assay in GnRHR-HEK293 cells (AID 1920063). Also: nearly all actives have a fitted effect of over 35% in size. Also: potency is read from the fitted curve at half-maximal effect. An outline of the steps:
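Compounds dissolved in DMSO are pin-transferred onto dye-loaded GnRHR-HEK293 cells, which were seeded 18 h before at 37 C/5% CO2. Calcium signal is read as fluorescence intensity at 1 s intervals for 3 min.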
For orientation: Calcium flux is commonly read through the fluorescence of an indicator in the cells.

For assay [3], the target named is KiSS-1 receptor (Homo sapiens) (UniProt Q969F8). Nature of the assay: Human kisspeptin (KISS1R) small molecule agonists, calcium flux assay in KISS1R-HEK293 cells (AID 1920064; active = well fitted curve in the direction sought with a large enough effect in the repeat runs; an effect the other way counts as inactive or inconclusive). An outline of the steps: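 Cell line: HEK293, stable human KISS1R. Dye loading 1 h at 37 C after 18 h culture. Read: kinetic fluorescence, 480/540 nm, 3 min at 1 s intervals.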
A short description of assay [4]: G protein-coupled receptor (GPCR) small molecule agonists, calcium flux assay: HEK293 wild type cell line counter screen (AID 1920065). An outline of the steps: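 Tox21 10K compounds, 15 concentrations each in triplicate, pin-transferred in DMSO onto dye-loaded cells; kinetic read at 480/540 nm for 3 min, 1 s intervals.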
Assay [5] in a line: p53 small molecule agonists, cell-based qHTS assay with human liver microsomes (AID 1963577).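 Also: p53 response element beta-lactamase reporter cells with liver microsomes plus NADPH.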 An outline of the steps:
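Metabolically competent format: test substances, human liver microsomes and NADPH (both 0.5 mg/mL final) incubated with p53RE-bla cells 16 h at 37 C. Beta-lactamase reporter signal then quantified by fluorescence.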

The nature of assay [6]: p53 small molecule agonists, cell-based qHTS assay with rat liver microsomes (AID 1963578). In a few lines:
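Each plate received p53RE-bla cells, then compound, then rat liver microsomes and NADPH (both 0.5 mg/mL final). Plates were held 16 h at 37 C, and beta-lactamase activity was detected with LiveBLAzer over 2 h.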

Assay [7] in a line: p53 small molecule agonists, cell-based qHTS assay with human liver microsomes: qHTS cell viability counter screen (AID 1963579). Also: nearly all actives have a fitted effect of over 45% in size. An outline of the steps: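 Tox21 library compounds, delivered from DMSO stocks, were tested on p53RE-bla cells together with 0.5 mg/mL human liver microsomes and 0.5 mg/mL NADPH (final) over 16 h at 37 C; CellTiter-Glo luminescence served as the cytotoxicity measure.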

Assay [8] in a line: p53 small molecule agonists, cell-based qHTS assay with rat liver microsomes: qHTS cell viability counter screen (AID 1963580). Also: nearly all actives have a fitted effect of over 45% in size. In a few lines: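 Cytotoxicity counter screen: intracellular ATP measured by CellTiter-Glo luminescence in the same wells as the beta-lactamase reporter read, on HCT-116 p53RE-bla cells exposed 16 h at 37 C to compounds with rat liver microsomes and NADPH, each 0.5 mg/mL final.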

A short description of assay [9]: p53 small molecule agonists, cell-based qHTS assay: qHTS cell viability counter screen (AID 1963581). Also: nearly all actives have a fitted effect of over 45% in size. An outline of the steps:
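ATP content measured by luminescence in HCT-116 p53RE-bla cells treated 16 h at 37 C, same wells as the reporter screen.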

Assay [10] in a line: p53 small molecule agonists, cell-based qHTS assay (AID 1963582; active = well fitted activation curve with a large enough effect in the signal ratio in the repeat runs, not every such curve was filed as active; the % refers to the signal ratio). An outline of the steps:
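16 h compound exposure (37 C) of p53 response element–bla cells, preceded by 5 h recovery at 37 C/5% CO2; read-out via LiveBLAzer B/G FRET substrate, 2 h RT, fluorescence intensity.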

Assay [11] deals with 5-hydroxytryptamine receptor 2A (Homo sapiens) (UniProt P28223). Nature of the assay: 5-hydroxytryptamine receptor 2A (HTR2A) small molecule antagonists, cell-based qHTS assay (AID 1963586). Also: nearly all actives have a fitted effect of over 45% in size. In a few lines:
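CHO cells stably expressing human HTR2A were plated for 18 h at 37 C, then loaded with calcium dye for 1 h. Compounds were preincubated 5 min at room temperature before DOI (4 nM solution) was added. Kinetic fluorescence was read for 3 min.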

The target in assay [12] is Muscarinic acetylcholine receptor M1 (Homo sapiens) (UniProt P11229). As to the kind of experiment: Cholinergic receptor muscarinic 1 (CHRM1) small molecule antagonists, cell-based qHTS assay (AID 1963588). Also: nearly all actives have a fitted effect of over 40% in size. An outline of the steps:
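Compounds were tested at 15 concentrations in three independent runs. Dye-loaded CHRM1-CHO cells were exposed 5 min at room temperature before stimulation by acetylcholine added at 50nM. Intracellular calcium was read kinetically on FDSS for 3 min.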

The target is the same in assay [13]. As to the kind of experiment: Cholinergic receptor muscarinic 1 (CHRM1) small molecule agonists, cell-based qHTS assay (AID 1963589). Also: nearly all actives have a fitted effect of over 35% in size. In a few lines: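 Homogeneous fluorescence calcium flux, agonist mode. Human M1-expressing CHO cells; compound dosed at 15 concentrations, three independent runs; signal sampled every 1 sec.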
The nature of assay [14]: cAMP Responsive Elements (CRE) small molecule agonists, cell-based qHTS assay (AID 1963590). An outline of the steps:
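HEK 293T cells stably bearing CRE-bla were plated at 2,000 cells per well and rested 18 h. Compounds, positive controls or DMSO were added for 3 h at 37 C. LiveBLAzer B/G substrate was then loaded for 2 h at room temperature.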

Assay [15] is described as follows: cAMP Responsive Elements (CRE) small molecule antagonists, cell-based qHTS assay (AID 1963591; active = well fitted inhibition curve with a large enough effect in the signal ratio in the repeat runs, not every such curve was filed as active; the % refers to the signal ratio). An outline of the steps:
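First, CRE-bla HEK293T cells settled 18 h at 37 C. Next, compound and 0.25 uM final NKH477 were applied for 3 h. Last, LiveBLAzer B/G substrate was loaded for 2 h at room temperature.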

In assay [16] the target is Beta-2 adrenergic receptor (Homo sapiens) (UniProt P07550). As to the kind of experiment: Adrenergic beta2 receptor (ADRB2) small molecule agonists, cell-based qHTS assay (AID 1963593).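 Also: CHO cells stably overexpressing human ADRB2.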 In a few lines: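 CHO cells stably over-expressing ADRB2 were plated overnight at 37C, then dosed with compounds plus a stimulation mix containing 100uM IBMX and 25uM Ro-20-1724 for 0.5hr at room temperature. cAMP was measured by HTRF competition, 1hr.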

Assay [17] addresses D(2) dopamine receptor (Homo sapiens) (UniProt P14416). As to the kind of experiment: Dopamine D2 receptor (DRD2) small molecule agonists, cell-based qHTS assay (AID 1963594). Also: nearly all actives have a fitted effect of over 35% in size. In a few lines: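 HEK293 cells stably expressing human DRD2, pre-treated with PDE inhibitor Ro20-1724 (0.1 mM final) and compound 10 min at room temperature, then stimulated with NKH477 (200nM […]) for 30 min. cAMP read by HTRF (665/620 nm).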

Assay [18] shares this target. As to the kind of experiment: Dopamine D2 receptor (DRD2) small molecule antagonists, cell-based qHTS assay (AID 1963595; active = well fitted inhibition curve with a large enough effect in the signal ratio in the repeat runs, with a control signal flat; the % refers to the signal ratio; also: potency is read from the fitted curve at half-maximal effect). An outline of the steps: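 Antagonism was scored as restored cAMP in HEK293-DRD2 cells. These cells were stimulated with 200 nM NKH477 and 12 nM quinpirole for 30 min at room temperature, in the presence of 0.1 mM Ro20-1724.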
The target in assay [19] is 5-hydroxytryptamine receptor 2A (Homo sapiens) (UniProt P28223). As to the kind of experiment: 5-hydroxytryptamine receptor 2A (HTR2A) small molecule agonists, cell-based qHTS assay (AID 1963587). Also: nearly all actives have a fitted effect of over 30% in size. In a few lines: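 CHO cells stably expressing human HTR2A, plated 18 h, loaded with calcium dye 1 h at 37 C. Agonist mode: compounds added and intracellular calcium fluorescence recorded kinetically for 2 min at 1 sec intervals.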

Assay [20] concerns the target Beta-2 adrenergic receptor (Homo sapiens) (UniProt P07550). Nature of the assay: Adrenergic beta2 receptor (ADRB2) small molecule antagonists, cell-based qHTS assay (AID 1963592). Also: series mostly up to about 92 µM; nearly all actives have a fitted effect of over 50% in size. In a few lines: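 Assay format: CHO-ADRB2 cells, 18-20hr seeding at 37C/5% CO2, then compound plus 1nM isoproterenol agonist mix for 0.5hr RT. Homogeneous time-resolved fluorescence cAMP detection after 1hr, expressed as 665/615 nm ratio.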

Sequence of Gonadotropin-releasing hormone receptor (Homo sapiens) (P30968 whole entry, looked up): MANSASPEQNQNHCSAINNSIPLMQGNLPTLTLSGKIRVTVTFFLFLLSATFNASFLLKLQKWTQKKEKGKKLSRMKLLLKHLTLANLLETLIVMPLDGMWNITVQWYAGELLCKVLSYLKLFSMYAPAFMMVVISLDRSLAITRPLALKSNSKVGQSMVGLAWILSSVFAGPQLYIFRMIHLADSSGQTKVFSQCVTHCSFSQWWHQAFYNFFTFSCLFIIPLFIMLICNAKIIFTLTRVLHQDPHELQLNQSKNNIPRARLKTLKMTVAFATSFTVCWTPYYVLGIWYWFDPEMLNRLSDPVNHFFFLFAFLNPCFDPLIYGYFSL
Sequence of 5-hydroxytryptamine receptor 2A (Homo sapiens) (P28223 whole entry, looked up): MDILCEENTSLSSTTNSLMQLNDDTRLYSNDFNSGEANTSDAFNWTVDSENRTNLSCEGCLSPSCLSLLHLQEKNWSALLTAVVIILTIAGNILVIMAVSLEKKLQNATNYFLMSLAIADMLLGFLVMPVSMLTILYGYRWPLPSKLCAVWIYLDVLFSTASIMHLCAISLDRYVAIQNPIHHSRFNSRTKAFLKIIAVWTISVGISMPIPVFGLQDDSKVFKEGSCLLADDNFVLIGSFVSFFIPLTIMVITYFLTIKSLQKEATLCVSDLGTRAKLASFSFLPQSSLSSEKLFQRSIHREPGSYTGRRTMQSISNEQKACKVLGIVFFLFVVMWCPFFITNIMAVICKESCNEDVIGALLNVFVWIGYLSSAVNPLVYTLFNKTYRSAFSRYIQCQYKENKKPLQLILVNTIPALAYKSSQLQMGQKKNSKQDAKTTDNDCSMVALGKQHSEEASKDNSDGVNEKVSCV
Sequence of Beta-2 adrenergic receptor (Homo sapiens) (P07550 whole entry, looked up): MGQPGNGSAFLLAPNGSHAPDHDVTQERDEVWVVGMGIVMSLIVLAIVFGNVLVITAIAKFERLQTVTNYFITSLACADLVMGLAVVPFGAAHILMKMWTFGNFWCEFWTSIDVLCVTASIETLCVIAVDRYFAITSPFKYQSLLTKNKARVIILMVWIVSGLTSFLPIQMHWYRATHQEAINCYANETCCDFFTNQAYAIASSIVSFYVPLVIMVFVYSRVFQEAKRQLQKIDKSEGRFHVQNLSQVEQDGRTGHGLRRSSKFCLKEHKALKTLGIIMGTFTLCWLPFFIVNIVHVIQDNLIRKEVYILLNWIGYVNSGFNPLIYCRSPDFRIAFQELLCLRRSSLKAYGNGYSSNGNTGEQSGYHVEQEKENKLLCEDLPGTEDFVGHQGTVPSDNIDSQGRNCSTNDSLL
Sequence of D(2) dopamine receptor (Homo sapiens) (P14416 whole entry, looked up): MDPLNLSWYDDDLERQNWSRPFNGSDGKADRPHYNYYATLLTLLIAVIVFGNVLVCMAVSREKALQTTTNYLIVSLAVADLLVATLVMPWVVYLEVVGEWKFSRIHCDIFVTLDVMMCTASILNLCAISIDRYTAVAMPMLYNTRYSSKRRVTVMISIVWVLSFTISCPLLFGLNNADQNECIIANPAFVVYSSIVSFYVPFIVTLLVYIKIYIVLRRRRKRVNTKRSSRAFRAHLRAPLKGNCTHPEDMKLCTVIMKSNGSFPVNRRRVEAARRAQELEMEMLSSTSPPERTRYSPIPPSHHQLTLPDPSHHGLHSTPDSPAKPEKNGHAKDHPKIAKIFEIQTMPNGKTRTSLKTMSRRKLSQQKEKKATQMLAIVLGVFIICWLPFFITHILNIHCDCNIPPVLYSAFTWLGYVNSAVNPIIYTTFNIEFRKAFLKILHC
Sequence of KiSS-1 receptor (Homo sapiens) (Q969F8 whole entry, looked up): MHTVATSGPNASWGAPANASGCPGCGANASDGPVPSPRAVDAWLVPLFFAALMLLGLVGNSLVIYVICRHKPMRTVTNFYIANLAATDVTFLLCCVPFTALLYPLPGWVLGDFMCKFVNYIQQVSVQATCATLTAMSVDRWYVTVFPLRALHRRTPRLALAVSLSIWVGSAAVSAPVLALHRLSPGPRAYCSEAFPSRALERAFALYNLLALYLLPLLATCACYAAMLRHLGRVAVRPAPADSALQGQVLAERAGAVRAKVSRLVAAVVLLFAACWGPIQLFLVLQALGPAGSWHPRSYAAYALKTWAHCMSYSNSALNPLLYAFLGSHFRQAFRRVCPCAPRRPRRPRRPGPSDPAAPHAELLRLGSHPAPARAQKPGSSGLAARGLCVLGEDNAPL
Sequence of Muscarinic acetylcholine receptor M1 (Homo sapiens) (P11229 whole entry, looked up): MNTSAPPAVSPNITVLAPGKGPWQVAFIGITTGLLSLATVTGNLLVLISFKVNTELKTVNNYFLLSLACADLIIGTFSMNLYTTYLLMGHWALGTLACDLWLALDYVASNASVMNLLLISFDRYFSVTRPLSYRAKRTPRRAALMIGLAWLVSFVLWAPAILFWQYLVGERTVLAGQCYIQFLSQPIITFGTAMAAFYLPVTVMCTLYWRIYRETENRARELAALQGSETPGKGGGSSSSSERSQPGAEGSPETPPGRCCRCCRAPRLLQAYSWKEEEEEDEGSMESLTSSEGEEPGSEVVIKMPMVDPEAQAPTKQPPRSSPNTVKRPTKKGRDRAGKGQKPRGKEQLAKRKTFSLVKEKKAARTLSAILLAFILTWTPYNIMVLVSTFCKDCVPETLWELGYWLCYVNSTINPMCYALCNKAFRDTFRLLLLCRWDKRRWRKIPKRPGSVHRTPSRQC

On to `CC(C)=CCC[C@@](C)(O)[C@H]1CC=C(C)CC1`, for which the Potency result in assay [1], in assay [2], in assay [5], in assay [6], in assay [7] and in assay [8] was “inactive” each time. Also, the Potency entry in assay [9], in assay [10], in [11], in [12], in assay [13] and in assay [14] was “inactive” each time. In addition, the Potency result in [15], in [16], in assay [17] and in assay [18] was “inactive” in each case. In addition, the result in assay [3] and in assay [4] was inactive.
For `Nc1ccc(S(=O)(=O)Nc2ccccn2)cc1`, the Potency result in [1], in assay [2], in assay [5], in [6], in assay [7] and in assay [8] was “inactive” each time. Further, the Potency result in assay [9], in assay [10], in assay [19], in [12], in assay [13] and in assay [14] was “inactive” each time. The Potency result in assay [15], in assay [20], in assay [16], in assay [17] and in assay [18] was “inactive” each time. Further, the outcome in [3] and in assay [4] was inactive.
As to `CCN1CCCC1CNC(=O)c1cc(S(=O)(=O)CC)c(N)cc1OC` (stereo not given), the Potency entry in [1], in [2], in assay [5], in assay [6], in assay [7] and in [8] was “inactive” in each case. Further, the Potency result in assay [9], in assay [10], in assay [12], in [13], in assay [14] and in [20] was “inactive” in each case. For the same compound, in assay [16], the Potency entry was “inactive”. For the same compound, the result in assay [3] and in assay [4] was inactive.
Take `Nc1nc(N)nc(-c2cc(Cl)ccc2Cl)n1`: the Potency entry in assay [1], in assay [2], in assay [5], in assay [6], in [7] and in [8] was “inactive” each time. Moreover, the Potency result in assay [9], in assay [10], in [14], in assay [15], in assay [20] and in assay [18] was “inactive” each time. The result in assay [3] and in [4] was inactive.
As to `ClC1=C(Cl)C1(Cl)Cl`, the Potency result in assay [1], in assay [2], in assay [5], in [6], in assay [7] and in [8] was “inactive” in each case. Besides, the Potency result in assay [9], in assay [10], in assay [11], in assay [19], in assay [14] and in assay [15] was “inactive” each time. In addition, the Potency entry in [20], in [17] and in assay [18] was “inactive” throughout. Moreover, the outcome in assay [3] and in assay [4] was inactive.
In the case of `CN(C)C(=O)Nc1ccc(Oc2ccc(Cl)cc2)cc1`, the Potency result in assay [1], in [2], in assay [5], in [6], in [7] and in assay [8] was “inactive” throughout. Moreover, the Potency entry in assay [9], in assay [10], in [11], in assay [13], in assay [14] and in assay [15] was “inactive” throughout. Also, the Potency result in [20], in [17] and in assay [18] was “inactive” in each case. In addition, the result in assay [3] and in [4] was inactive.
As for `CC(C)(C)NCC(O)c1cc(O)cc(O)c1` (stereo not given), the Potency entry in assay [1], in assay [5], in assay [6], in [7], in assay [8] and in assay [9] was “inactive” each time. In addition, the Potency result in assay [10], in assay [15] and in assay [17] was “inactive” in each case. Further, the Potency is 0.268 µM (active) in assay [2] and 10.6 µM (active) in [18]. The result in assay [3] and in assay [4] was inactive.
Take `CCN(CC)C(=O)N(CC)CC`: the Potency entry in assay [1], in [2], in assay [5], in assay [6], in assay [7] and in assay [8] was “inactive” each time. In addition, the Potency entry in [9], in assay [10], in assay [11], in assay [19], in assay [12] and in assay [13] was “inactive” throughout. Also, the Potency entry in [15], in [17] and in assay [18] was “inactive” throughout. Further, the result in assay [3] and in [4] was inactive.
